In the supplement of paper PMC12645437, “Orthogonal IMiD-Degron Pairs Induce Selective Protein Degradation in Cells” (ACS Chemical Biology, 2025):
The full ranking holds about 8,300 sequences; the median of “log2 fold change of degron read counts, EGFP-low vs EGFP+ sorted cells (limma voom), compound-induced degradation” is about -1.1, and the highest 2% start at about 3.2. The entries come from a sample that favours the highest values as a whole.

T1: CRBN, Q96SW2
T1 chain: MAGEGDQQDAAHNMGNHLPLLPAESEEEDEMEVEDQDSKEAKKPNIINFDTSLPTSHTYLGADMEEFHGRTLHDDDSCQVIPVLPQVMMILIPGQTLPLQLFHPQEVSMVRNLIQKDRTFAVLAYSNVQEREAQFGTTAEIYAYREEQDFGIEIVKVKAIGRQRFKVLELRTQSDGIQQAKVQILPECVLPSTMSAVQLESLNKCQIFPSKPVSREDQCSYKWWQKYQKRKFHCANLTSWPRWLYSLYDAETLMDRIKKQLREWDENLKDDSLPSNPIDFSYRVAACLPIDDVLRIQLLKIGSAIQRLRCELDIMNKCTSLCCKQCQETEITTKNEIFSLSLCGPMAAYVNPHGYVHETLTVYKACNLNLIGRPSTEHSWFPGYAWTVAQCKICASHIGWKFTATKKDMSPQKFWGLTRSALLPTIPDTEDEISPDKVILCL


Biological target: T1, CRBN, Q96SW2
Assay: log2 fold change of degron read counts, EGFP-low vs EGFP+ sorted cells (limma voom), compound-induced degradation; higher = more compound-induced degradation of the degron-EGFP fusion; degrons are variants of IKZF1/3 zinc finger 2; compound dose not given here
Conditions: Jurkat, 18 h
[1] = compound: compound 19 (5-tert-butyl-thalidomide)
[2] = compound: compound 22 (5-morpholino-thalidomide)
[3] = compound: compound 33 (diphenyl IMiD analogue)
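Also: pooled lentiviral library of zinc finger degron-EGFP fusions in mCherry-positive Jurkat cells, FACS-sorted after compound exposure, with degron abundance counted by next-generation sequencing.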

Sequence | log2 fold change of degron read counts [1] | log2 fold change of degron read counts [2] | log2 fold change of degron read counts [3] | log2 fold change of degron read counts (compound: thalidomide)
FFCEICGRCFTQKGNLLRHIKL [46F_47F_49E_50I_52G_53R_54C_55F_67L_, Q9UKT9] | 0.787 | 0.568 | 0.232 | -0.767
LYCPICGFACTQKGNLLRHIKL [46L_47Y_49P_50I_52G_53F_54A_55C_67L_, Q9UKT9] | 2.98 | 3.33 | 2.6 | 1.77
LNCPICGFACTQKGNLLRHIKL [46L_47N_49P_50I_52G_53F_54A_55C_67L_, Q9UKT9] | 2.3 | 1.32 | 1.06 | 1.78
LTCPICGFACTQKGNLLRHIKL [46L_47T_49P_50I_52G_53F_54A_55C_67L_, Q9UKT9] | 2.49 | 3.12 | 2.65 | 3.02
LECPICGFACTQKGNLLRHIKL [46L_47E_49P_50I_52G_53F_54A_55C_67L_, Q9UKT9] | 1.75 | -0.131 | 2.17 | 3.17
LKCPICGFACTQKGNLLRHIKL [46L_47K_49P_50I_52G_53F_54A_55C_67L_, Q9UKT9] | 1.2 | -0.283 | -0.872 | 1.19
LCCPICGFACTQKGNLLRHIKL [46L_47C_49P_50I_52G_53F_54A_55C_67L_, Q9UKT9] | 2.49 | 2.68 | 2.8 | 2.77
LRCPICGFACTQKGNLLRHIKL [46L_47R_49P_50I_52G_53F_54A_55C_67L_, Q9UKT9] | 2.16 | 2.14 | 2.39 | 2.57
LVCPICGFACTQKGNLLRHIKL [46L_47V_49P_50I_52G_53F_54A_55C_67L_, Q9UKT9] | 1.96 | 3.25 | 2.26 | 3.56
LACPICGFACTQKGNLLRHIKL [46L_47A_49P_50I_52G_53F_54A_55C_67L_, Q9UKT9] | 3.6 | 2.95 | 2.05 | 2.43
LDCPICGFACTQKGNLLRHIKL [46L_47D_49P_50I_52G_53F_54A_55C_67L_, Q9UKT9] | 0.373 | -0.371 | 0.648 | 1.61
LFCPICGFACTQKGNLLRHIKL [46L_47F_49P_50I_52G_53F_54A_55C_67L_, Q9UKT9] | 3.05 | 3.52 | 2.44 | 1.94
LSCPICGFACTQKGNLLRHIKL [46L_47S_49P_50I_52G_53F_54A_55C_67L_, Q9UKT9] | 2.81 | 2.91 | 2.59 | 2.54
FKCNICGATFTQKGNLLRHIKL [46F_47K_49N_50I_52G_53A_54T_55F_67L_, Q9UKT9] | -2.19 | -2.52 | -3.31 | -1.21
FACDICGAGFTQKGNLLRHIKL [46F_47A_49D_50I_52G_53A_54G_55F_67L_, Q9UKT9] | 2.54 | 0.463 | -0.84 | -1.45
FECPICGRFFTQKGNLLRHIKL [46F_47E_49P_50I_52G_53R_54F_55F_67L_, Q9UKT9] | -1.85 | -1.84 | -0.566 | 0.632
FFCEICGHTFTQKGNLLRHIKL [46F_47F_49E_50I_52G_53H_54T_55F_67L_, Q9UKT9] | -2.85 | -2.26 | -2.37 | -2.09
FYCEQCGALFTQKGNLLRHIKL [46F_47Y_49E_50Q_52G_53A_54L_55F_67L_, Q9UKT9] | -0.0809 | 0.128 | -0.131 | -1.75
